Source: PubChem BioAssay (National Center for Advancing Translational Sciences (NCATS))
12-LOX inh: Primary qHTS assay for inhibitors of human arachidonate 12S-lipoxygenase (ALOX12): Round 2. Polyunsaturated fatty acid lipoxygenase ALOX12 (Homo sapiens), P18054. Potency, µM (doses to about 108 µM), for the others: at the highest dose activity change, negative = inhibition, actives largely listed as inhibitors. AID 1671190, 2021. purified 12hLO, xylenol orange hydroperoxide absorbance. hit rate 1.1% among 580,000; also: potency is read from the fitted curve at half-maximal effect
Target sequence (P18054 whole entry, looked up): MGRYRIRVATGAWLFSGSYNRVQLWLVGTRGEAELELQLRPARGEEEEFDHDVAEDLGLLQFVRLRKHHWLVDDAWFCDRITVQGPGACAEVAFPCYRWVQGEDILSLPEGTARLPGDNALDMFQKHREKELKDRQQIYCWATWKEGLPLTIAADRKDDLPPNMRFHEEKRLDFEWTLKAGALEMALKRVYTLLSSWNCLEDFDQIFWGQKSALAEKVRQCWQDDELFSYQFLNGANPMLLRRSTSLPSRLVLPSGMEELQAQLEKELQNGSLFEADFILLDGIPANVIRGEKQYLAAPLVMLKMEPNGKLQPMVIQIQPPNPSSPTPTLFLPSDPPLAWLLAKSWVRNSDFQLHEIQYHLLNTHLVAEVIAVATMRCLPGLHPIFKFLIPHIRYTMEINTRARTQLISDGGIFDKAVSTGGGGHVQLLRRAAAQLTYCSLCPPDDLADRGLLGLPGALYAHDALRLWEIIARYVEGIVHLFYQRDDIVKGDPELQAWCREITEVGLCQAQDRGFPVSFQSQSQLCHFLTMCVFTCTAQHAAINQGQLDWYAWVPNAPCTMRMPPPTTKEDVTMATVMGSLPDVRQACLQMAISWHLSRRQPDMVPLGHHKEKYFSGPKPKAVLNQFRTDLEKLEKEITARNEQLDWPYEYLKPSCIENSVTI
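Purified human 12hLO at 150 nM in 25 mM Hepes, 0.01% Triton X-100, pH 7.0, preincubated 15 min at room temperature with compound. Reaction started with 40 uM arachidonic acid, 30 min at room temperature. Hydroperoxide measured by Fe-xylenol orange, 573/405 nm absorbance ratio.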
HT1080 IDH1KD tx: qHTS for induction of synthetic lethality in tumor cells producing 2HG: qHTS for the HT-1080-IDH1KD cell line. HT-1080 IDH1 knockdown viability, ATP luminescence, 48 h. Potency, µM (highest dose often 46.1 µM), without a hit: at the highest dose activity, negative = toxicity, usual class: cytotoxic. hit rate 2% among 360,000;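 also: potency is read from the fitted curve at half-maximal effect; 0% = DMSO wells and -100% = cell-free medium wells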
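% activity derives from luminescence (CellTiter-Glo), normalised to DMSO and no-cell wells. HT-1080-IDH1KD cells, 750/well, had 48 h compound exposure at 37 °C.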
TDP1 cell CPT: qHTS for Inhibitors of human tyrosyl-DNA phosphodiesterase 1 (TDP1): qHTS in cells in presence of CPT; hit rate 12% among 420,000; chicken DT40 Tdp1-/-;hTDP1 cells + 20 nM CPT, ATP luminescence, 48 h; Potency, µM (titrated, usually from 46.2 µM), for the others: top-dose activity change, negative = growth inhibition, actives largely listed as inhibitors; also: potency is read from the fitted curve at half-maximal effect; nearly all actives have a fitted effect of over 55% in size
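Cell growth measured by CellTiter-Glo luminescence after a minimum 48 h, 37 C compound exposure with 20 nM CPT in Tdp1-knockout DT40 cells stably expressing hTDP1, seeded 400/well; qHTS titration format.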
TDP1 cell noCPT: qHTS for Inhibitors of human tyrosyl-DNA phosphodiesterase 1 (TDP1): qHTS in cells in absence of CPT. hit rate 15% among 420,000. DT40 Tdp1-/- hTDP1 cells, no CPT, ATP luminescence, 48 h. Potency, µM (titrated, usually from 46.2 µM), inactives show at the top dose activity change, negative = growth inhibition, hits mostly inhibitors; also: potency is read from the fitted curve at half-maximal effect; nearly all actives have a fitted effect of over 55% in size
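Growth kinetics read by CellTiter-Glo luminescence after ≥48 hr at 37 °C. Cells: DT40 Tdp1-/- stably carrying human TDP1, 400 per well, compound exposure in the absence of CPT (DMSO vehicle).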
IL-1B inflam inh: qHTS for Inhibitors of Inflammasome Signaling: IL-1-beta AlphaLISA Primary Screen; THP-1 LPS/ATP IL-1B secretion, AlphaLISA, 16 h; hits give low values; activity change, % at 57.5 µM; hit rate 4.7% among 360,000; in the data active = activity change below about -50%; inconclusive = mostly about -30% to -49%
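THP-1 cells pretreated 1 hr with compounds (up to 57.5 uM final), then stimulated with LPS (250 ng/mL final) plus ATP (1.25 mM final); secreted IL-1B measured by AlphaLISA after 16 hr, decreased signal indicating inhibition.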
HT1080-NT tox: qHTS for induction of synthetic lethality in tumor cells producing 2HG: qHTS for the HT-1080-NT fibrosarcoma cell line. HT-1080-NT fibrosarcoma viability, CellTiter-Glo ATP luminescence, 48 h. Potency, µM (titrated, usually from 46.1 µM), without a hit: top-dose activity, negative = less viability, actives largely listed as cytotoxic. hit rate 1.6% among 360,000. AID 686970, 2013;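 also: NT is the 2HG producing partner of a matched IDH1 knockdown line; potency is read from the fitted curve at half-maximal effect; 0% = DMSO-treated cells and -100% = media-only wells without cells; nearly all actives have a fitted effect of over 55% in size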
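HT-1080-NT; 750 cells/well; 5% FBS RPMI; 48 h compound, 37 degrees C; CellTiter-Glo luminescence; curve fitting and curve-class assignment.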
Active calls of the source: *; ? = inconclusive; / = not tested or not shown; ! = not active in a repeat; [ ] = dose if it differs, or a comment. The entries come from a sample that favours hits as a whole. Unless noted, calls follow the shape of the dose curve; as a rule, active = well fitted curve in the direction sought with a large enough effect; inconclusive = small, poorly fitted or top-dose-only effect, or another doubt; inactive = no such curve, though single readings can be large; an effect the other way counts as inactive or inconclusive. Unless noted, % is scaled to controls: 0 for no effect and ±100 for the full control effect.

SMILES | 12-LOX inh | HT1080 IDH1KD tx | TDP1 cell CPT | TDP1 cell noCPT | IL-1B inflam inh | HT1080-NT tox
COCc1cn(C[C@H]2C[C@@H]3CCN2C[C@@H]3C(=O)NCc2ccco2)nn1 | 2.9%[176 µM] | / | / | / | / | /
CCCN1CC[C@@H](CO)N(C)c2nc(C)ccc2C1 | 92.5%[176 µM] | / | / | / | / | /
Cc1ccc(-n2nnnc2C2(NC(C)C)CCCCC2)cc1 | 4.6% | / | / | / | / | /
CCOC(=O)c1c(C)n(Cc2ccccc2)c2ccc(OCC(O)CN3C(=O)CNC3=O)cc12 (configuration not stated) | 6.5%[57.4 µM] | -4.2% | ? | 14.6µM* | -26.4 | 0.0%
O=C(NCC1=C(c2ccc3ccccc3c2)C[C@@H]2CC[C@H]1N2Cc1ccco1)c1ccc([N+](=O)[O-])cc1 | ? | ? | ? | 16.4µM* | -71.4* | -20.2%
N#Cc1cccc(NC(=O)NC[C@H]2C[C@@H]3CCN2C[C@@H]3CN2CCOCC2)c1 | -7.3%[176 µM] | / | / | / | / | /
CS(=O)(=O)NC[C@H]1C[C@@H]2CCN1C[C@@H]2CN1CCCCC1 | 23.4%[176 µM] | / | / | / | / | /
Cn1nccc1C(=O)N1[C@H]2CC[C@@H]1c1cnc(-c3ccccc3)nc1C2 | 5.2% | / | / | / | / | /
Oc1cccc(Nc2ncnc3sc4c(c23)CCCC4)c1 | ? | / | 16.4µM* | 14.6µM* | / | /
CC(=O)OC1(c2ccccc2)CCN(CCc2ccccc2)CC1 | / | / | ? | 22.1µM* | / | /
CN1C(=O)CO[C@H]2CN(Cc3ccccn3)C[C@H]21 | 73.2%[176 µM] | / | / | / | / | /
Nc1ccc(CCN2CCN(c3cccc(C(F)(F)F)c3)CC2)cc1 | -10.9% | -22.5% | ? | 23.1µM* | -9.8 | -27.4%
C=CCc1ccc(OCCn2nnc3ccccc32)c(OC)c1 | ? | -12.9% | 10.3µM* | 8.2µM* | 24.9 | -27.7%
CCCCCc1nc2c(c(=O)c3ccccc3n2C)c(=O)n1C1CCCCCC1 | ? | ? | 20.6µM* | 18.4µM* | 10.3 | ?
O=[N+]([O-])c1ccc(CNCCc2ccccc2)cc1 | ? | 0.3% | -21.7% | ? | 0.3 | -4.2%
CN1CCC(N(C)c2nc(-c3ccc([N+](=O)[O-])cc3)nc3ccccc23)CC1 | ? | ? | 8.2µM* | 11.6µM* | -96.2* | ?
O=C1NC(=O)N(Cc2ccc(F)cc2)C(=O)/C1=C\C=C\c1ccco1 | ? | ? | 7.31µM* | 7.31µM* | -95.6* | 20.6µM*
Cc1cccc(Oc2nc3c(C)cccn3c(=O)c2/C=C(\C#N)c2nc3ccccc3s2)c1 | ? | / | ? | 18.4µM* | / | /
CC(CCc1ccccc1)NC(C)C(O)c1ccc(O)cc1 (configuration not stated) | -10.4% | -1.4% | ? | 23.1µM*! | -23.0 | 0.2%
C=CC[N+](CC#CCO)(CCCC)CCCC | 22.1% | / | / | / | / | /
COc1ccc(CC(N)c2csc(NC(=O)Nc3ccccc3Oc3ccccc3)n2)cc1 (configuration not stated) | ? | ? | ? | 16.4µM* | ? | 14.6µM*
O=C([C@H]1CN2CCC1C[C@@H]2Cn1cc(CSc2ccccc2)nn1)N1CCOCC1 (some centres not stated) | 14.6%[176 µM] | / | / | / | / | /
CN(Cc1ccccc1)C[C@H]1CN2CC[C@H]1C[C@@H]2CNC(=S)Nc1ccc(N(C)C)cc1 | -12.9% | / | / | / | / | /
CCC1(O)C(=O)OCc2c1cc1n(c2=O)Cc2cc3c(N)cccc3nc2-1 (configuration not stated) | -17.2% | 0.651µM* | 0.206µM* | 0.0517µM* | -96.7* | 1.64µM*
O=C(Nc1ccncc1)C(=O)c1cn(Cc2ccc(Cl)cc2)c2ccccc12 | 5.4%[57.4 µM] | / | / | / | / | /
SMILES | 12-LOX inh | HT1080 IDH1KD tx | TDP1 cell CPT | TDP1 cell noCPT | IL-1B inflam inh | HT1080-NT tox
CCCSc1ncc(CN2CCC3(CCNCC3)C2)cn1 | 11.4% | / | / | / | / | /
O=C([C@H]1CN2CCC1C[C@@H]2Cn1cc(COc2ccccc2)nn1)N1CCOCC1 (some centres not stated) | 7.9%[176 µM] | / | / | / | / | /
CCc1ccc(NP(=O)(Oc2ccccc2F)Oc2ccccc2F)cc1 | -13.4% | 23.1µM* | ? | ? | -102.0* | 18.4µM*
CC(C)NC(=O)[C@H]1CN2CC[C@H]1C[C@@H]2Cn1cc(C2(O)CCCC2)nn1 | 23.7%[176 µM] | / | / | / | / | /
COc1ccccc1C(=O)C1CCCN(Cc2cnc(C)s2)C1 (configuration not stated) | 1.8% | -2.6% | ? | 20.6µM* | 18.5 | -2.8%
CCCCN1C(=O)/C(=C/c2ccc(N(C)C)cc2)C(=O)N(Cc2ccco2)C1=O | ? | 2.6% | 3.5% | -5.8% | ? | -3.7%
COC[C@H]1C[C@@H](NC2CCC2)[C@H](O)[C@@H]1O | 0.7%[176 µM] | / | / | / | / | /
CN(C)c1ccc(C(=O)NC[C@H]2C[C@@H]3CCN2C[C@@H]3CN2CCN(c3ccc(F)cc3)CC2)cc1 | 62.8% | / | / | / | / | /
CS(=O)(=O)N1CCC2(C1)N=C(c1cccnc1)C(=O)N2 (configuration not stated) | 26.3%[176 µM] | / | / | / | / | /
C=CCN1CCN(c2cccc(C(F)(F)F)c2)CC1 | 2.0% | / | / | / | / | /
Brc1ccccc1 | 6.9% | -3.2% | 16.7% | 17.1% | -20.3 | -2.6%
c1ccc(C2c3ccccc3-n3nncc3CN2CC2CCCCC2)cc1 (configuration not stated) | -0.1% | -23.1% | ? | ? | 15.7 | -2.3%
CC(C)C[C@H]1CN(CCCC[C@H]2CNC(=O)C(=O)N2CCC2CCCCC2)C(=O)C(=O)N1CCC1CCCCC1 | 0.0% | 23.1µM* | ? | 20.6µM* | 7.8 | 1.2%
CC1(C)C(C(=O)N2CCCC(CNC(=O)c3ccc(F)cc3)C2)C1(C)C (configuration not stated) | 29.0% | / | / | / | / | /
Cc1ccc(CN2C3CCCC2CC(NC(=S)NCc2ccccc2)C3)cc1 (configuration not stated) | ? | ? | ? | ? | -64.5* | 23.1µM*
Cc1oc2cc3oc(=O)c(CCC(=O)N4CCCCC4)c(C)c3cc2c1C | 5.9% | / | 11.6µM* | 23.1µM* | / | /
CCOC(=O)[C@]12Cc3cc(OC)ccc3[C@H]1N(C1CCCCC1)C(=O)c1ccccc12 | -69.0% | 2.31µM* | 2.06µM* | 2.31µM* | -121.7* | 2.59µM*
COc1ccc(/C=C/c2nc(-c3ccccc3O)n(-c3ccccc3)n2)cc1OC | 1.9% | / | 10.3µM* | 10.3µM* | / | /
